# Screening data: PubChem BioAssay, National Center for Advancing Translational Sciences (NCATS)
# TRb SRC2 PPI – inhibitors of human thyroid hormone receptor beta-SRC2 interaction; Potency, µM (doses to about 106 µM), without a hit: at the highest dose activity change, negative = inhibition, most hits filed as inhibitors; hit rate 0.065% among 280,000; AID 1469; TRbeta-SRC2 peptide binding, fluorescence polarization; receptor liganded with 1 µM T3; P10828;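 further: plate controls were bound peptide for no effect and peptide without receptor for full effect; nearly all actives have a fitted effect of over 50% in size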
# Target sequence (P10828 whole entry, looked up): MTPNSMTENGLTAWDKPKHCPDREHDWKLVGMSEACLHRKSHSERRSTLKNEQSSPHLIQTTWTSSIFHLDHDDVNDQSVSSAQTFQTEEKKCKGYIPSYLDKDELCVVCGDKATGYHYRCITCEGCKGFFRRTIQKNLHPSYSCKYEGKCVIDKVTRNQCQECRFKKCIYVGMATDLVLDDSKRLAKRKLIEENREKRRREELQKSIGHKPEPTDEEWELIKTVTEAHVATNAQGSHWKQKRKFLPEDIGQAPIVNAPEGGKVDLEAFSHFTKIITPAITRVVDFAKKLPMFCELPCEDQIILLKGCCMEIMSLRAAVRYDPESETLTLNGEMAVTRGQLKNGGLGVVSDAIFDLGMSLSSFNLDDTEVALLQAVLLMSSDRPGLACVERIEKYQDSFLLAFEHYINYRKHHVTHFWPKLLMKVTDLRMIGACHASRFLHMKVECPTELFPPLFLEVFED
#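 Binding of a 20-amino-acid Texas Red SRC2 peptide (20 nM) to TRb ligand-binding domain (0.6 uM) with agonist T3 at 1 uM was followed by fluorescence polarization after a 5 hr room-temperature incubation.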
# TR SRC2 fluor cs – alters Texas Red total fluorescence, flagging assay interference. TRb/SRC2 Texas Red total fluorescence interference. Potency, µM (series often up to 106 µM), for inactives: top-dose fluorescence change, negative = quenching. hit rate 0.29% among 280,000; active means well fitted curve in either direction with a large enough effect; inconclusive means small, poorly fitted or top-dose-only effect; further: on the % scale 0 is the no-effect control and ±100 the full control effect
#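 Human TRβ ligand-binding domain (0.6 uM) and Texas Red SRC2 peptide (20 nM) in Tris buffer with 1 uM T3 and 5% DMSO were incubated with pinned compound for 5 hr at ambient temperature. Total fluorescence was computed as S + 2P (555/632 nm).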
# ERG-DNA inh – blocks human ERG Ets domain binding to DNA; P11308; fluorescence polarization, His-ERG Ets domain / labelled DNA; Potency, µM (doses to about 76.9 µM), without a hit: at the highest dose FP activity, negative = inhibition, actives largely listed as inhibitors; hit rate 0.028% among 370,000; active means well fitted inhibition curve with a large enough effect in the polarisation, with a control signal flat; inconclusive means small, poorly fitted or top-dose-only effect, or effect the other way, or a change in a side signal; inactive means no such curve, though single readings can be large or run the other way; the % refers to the polarisation;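 further: polarization taken with two DNA probes labelled with fluorescein and Texas red; % of control where 0% means no effect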
#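 His-tagged ERG Ets domain (1 uM in the protein solution; 300mM KCl, 50mM Tris-HCl, 1mM EDTA, 1mM DTT, pH 7.5) received compound, then a probe mix of 5 nM fluorescein-DNA and 100nM Texas-615-DNA. Fluorescence polarization was read for both dyes.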
# Apoferritin bind – candidate novel general anesthetic via apoferritin binding; hit rate 0.074% among 350,000; Potency, µM (doses to about 77.5 µM), for the others: at the highest dose activity change, negative = displacement, actives largely listed as inhibitors; P02791; apoferritin/1-aminoanthracene competitive binding, fluorescence; further: on the % scale 0 is the no-effect control and ±100 the full control effect; nearly all actives have a fitted effect of over 20% in size
#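 In PBS, apoferritin at 10 uM is loaded with 1-AMA from a 50% saturated solution. After 10 min of compound exposure at ambient temperature, reduced 535 nm fluorescence indicates probe displacement.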
# GoLoco inh red – RGS12 GoLoco-Gai1 interaction inhibition; hit rate 0.44% among 230,000; Potency, µM (top dose mostly 61.6 µM), inactives show at the top dose activity, negative = inhibition, usual class: inhibitors; Gai1:RGS12 GoLoco peptide FP, rhodamine, 10 min; AID 880; active means well fitted inhibition curve with a large enough effect, not every such curve was filed as active; inactive means no such curve, though single readings can be large or run the other way; further: on the % scale 0 is the no-effect control and ±100 the full control effect; nearly all actives have a fitted effect of over 30% in size
# The depositor's hits bear a star; ? = inconclusive; nt = no result given; [ ] = another dose, or the depositor's remark. Hits are enriched below; roughly 0.44% of the tested compounds scored in any of these assays. Unless noted, the call rests on the fitted dose curve; in most records, active means well fitted curve in the direction sought with a large enough effect; inconclusive means small, poorly fitted or top-dose-only effect, or another doubt; inactive means no such curve, though single readings can be large; an effect the other way counts as inactive or inconclusive. Potency means the concentration at half of the fitted maximal effect.
SMILES,TRb SRC2 PPI,TR SRC2 fluor cs,ERG-DNA inh,Apoferritin bind,GoLoco inh red
O=C1c2ccccc2-c2onc3ccc(NCc4ccco4)c1c23,35µM*,45µM*[fluorescent],?,?,11µM*
OCCN1CCN(C(c2cccs2)c2ccc3cccnc3c2O)CC1 (centres undefined),-2%,0%,nt,32µM*,-48%
CCC/C(=N\NC(=O)CNC(=O)c1ccc(Cl)cc1)c1ccccc1,-3%,0%,1%,16µM*,3%
C=CC(C)(CCC=C(C)C)OC(C)=O (centres undefined),-3%[201 µM],-4%[201 µM],nt,nt,nt
COC(CNC(=O)c1ccc2c3c(onc13)-c1ccccc1C2=O)OC,-1%,3%,16%,-9%,10µM*
CSCC[C@H](NC(=O)[C@H](CC(C)C)NC(=O)CNC(=O)[C@H](Cc1ccc(O)cc1)NC(=O)[C@H](Cc1ccccc1)NC(=O)[C@H](CCCCN)NC(=O)[C@H](CC(N)=O)NC(=O)[C@@H]1CCCN1C(=O)[C@H](CC(=O)O)NC(=O)[C@H](C)NC(=O)[C@@H]1CCC(=O)N1)C(N)=O,3%,-10%,nt,7%,nt
Cc1ccc(C)c(-c2ccc(C(=O)O)o2)c1,3%[201 µM],3%[201 µM],nt,-8%[163 µM],-3%[136 µM]
CN1c2ccccc2C(C)(C)C12C=Nc1c(ccc3ccccc13)O2 (centres undefined),?,-24%,14%,3%,-9%
O=C(Cn1nnc2c(cnn2-c2ccc(F)cc2)c1=O)OC1CCCCC1,-1%,-4%,-1%,13µM*,-4%
Cc1ccc(N=Nc2c(O)ccc3ccccc23)c(C)c1,40µM*,45µM*[fluorescent],nt,nt,nt
CCN(CC)c1cccc(OC2=NS(=O)(=O)c3ccccc32)c1,40µM*,45µM*[fluorescent],?,?,nt
Nc1nc(N2CCN(Cc3ccccc3)CC2)n[nH]1,-4%,-4%,35µM*,-1%,9%
Cc1ccc(CCCOC(=O)C[N+]2(C)CCOCC2)cc1,-8%,-2%,6%,-6%,10µM*
CCn1c(=Nc2ccc(N3CCOCC3)cc2)ccc2ccccc21,0%,-1%,-1%,5%,0%
CCOc1ccc(NC(=O)C2CCN(C(=O)N3CC(C)Oc4ccc(Cl)cc43)CC2)cc1 (centres undefined),-16%,100µM*[quencher],0%,-8%,nt
C=CC(=O)OCCOCC(CC)(COCCOC(=O)C=C)COCCOC(=O)C=C,?,1%[201 µM],nt,nt,nt
O=C(CN1CCOCC1)OCCCc1ccccc1,-7%,1%,-6%,-8%,-3%
CC1(C)CC(=O)c2c(noc2-c2ccccc2)C1,8%,0%,2%,10µM*,7%
O=C(O)CCCCCNc1ccc2nsnc2c1[N+](=O)[O-],-12%[53 µM],35µM*[quencher],11%,2%,-1%
Nc1ccc2c3c(cccc13)C(=O)N(c1ccccc1)C2=O,-3%,10%,25µM*,127%,-23%
CCOc1ccccc1CNc1ccc(O)cc1,28µM*,?,?,?,-46%
COc1ccccc1NC(=O)c1sc2nc(-c3cc4ccccc4oc3=O)[nH]c(=O)c2c1C,-10%,9%,-5%,-4%,nt
CC[N+]1(CC)CC2CCC(C)(C1)C2(C)C (centres undefined),-2%,-1%,7%,-5%,-1%
Cc1oc2cc(O)ccc2c(=O)c1-c1ccccc1,6%,-1%,11%,4%,2%
O=S(=O)(O)c1ccc(N=Nc2cc(S(=O)(=O)O)c3ccccc3c2O)c2ccccc12,?,100µM*[fluorescent],nt,nt,nt
SMILES,TRb SRC2 PPI,TR SRC2 fluor cs,ERG-DNA inh,Apoferritin bind,GoLoco inh red
O=C(NCC(c1cccnc1)N1CCc2ccccc21)C(=O)Nc1ccccc1F (centres undefined),-16%,0.32µM*[quencher],6%,1%,nt
CN(C(=O)c1nc(-c2cccc(F)c2)n2c1CCCCC2)c1ccccc1F,-1%,-1%,5%,21%,nt
CC(=O)N[C@H]1CSSC[C@@H](C(=O)N2CCC[C@H]2C(=O)N2CCC[C@H]2C(=O)N[C@@H](CCCCN)C(=O)N[C@@H](CC(=O)O)C(N)=O)NC(=O)CNC(=O)[C@H](Cc2c[nH]c3ccccc23)NC(=O)[C@H](CCCNC(=N)N)NC(=O)[C@@H](Cc2ccc(Cl)c(Cl)c2)NC(=O)[C@H](Cc2cnc[nH]2)NC(=O)[C@H](CCC(=O)O)NC1=O,1%,-8%,nt,-9%,nt
COc1cc(SSc2cc(OC)cc([N+](=O)[O-])c2N)c(N)c([N+](=O)[O-])c1,4%,-3%,0%,-18%,10µM*
O=C(NNC(=S)Nc1ccc(OC(F)F)cc1)c1cc2c(s1)CCCC2,-13%,631µM*[quencher],-5%,-21%,0%
C[C@@]12C[C@H](O)C3[C@H](CCC4=CC(=O)CC[C@]43C)[C@H]1CC[C@@H]2c1csc(-c2ccccc2)n1 (some centres undefined),nt,nt,nt,nt,6%[14.2 µM]
CN[C@@H](c1ccncc1)[C@@H](NC)c1ccncc1,nt,nt,nt,nt,8%[14.2 µM]
